Whole data set: some 68,000 sequences, median “fluorescence intensity (a.u.)” near 9,100, cut for the highest 2% near 16,000. The sample as a whole holds a higher share of the highest values than the screen did.

Chain of OsWRKY34 (Q0JBA9 entry or part of it): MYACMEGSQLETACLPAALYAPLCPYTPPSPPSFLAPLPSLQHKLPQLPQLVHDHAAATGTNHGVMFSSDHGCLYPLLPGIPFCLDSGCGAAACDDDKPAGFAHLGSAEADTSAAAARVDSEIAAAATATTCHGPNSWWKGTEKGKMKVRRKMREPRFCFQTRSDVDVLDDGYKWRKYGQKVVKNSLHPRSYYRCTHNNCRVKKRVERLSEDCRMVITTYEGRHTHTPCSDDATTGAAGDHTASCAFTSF

The target of the assay is OsWRKY34 (Oryza sativa, UniProt Q0JBA9 1-250). Briefly: protein-binding microarray (RPBM); PBS, 2% BSA, 51.3 ng/ul salmon testes DNA, 50 uM zinc acetate, 200 nM TF, 25 C, 1 h; high values mean tight binding. The following applies: protein: recombinant; tags: N-terminal polyhistidine and DsRed monomer fusion (pET32a); label: CyDye5-dUTP incorporated in the synthesized complementary strand; 3' TTTTT single-stranded linker to array surface; dsDNA, one strand shown. In outline:
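Transcription factors, each fused N-terminally to a polyhistidine tag and DsRed, were expressed in E. coli BL21-CodonPlus and purified on Ni–NTA. A custom Agilent array was made double-stranded by primer extension with Cy5-dUTP and blocked with 2% BSA. It was incubated with 200 nM protein in PBS, 2% BSA, salmon testes DNA and 50 µM zinc acetate at 25 °C for 1 h, then washed. The binding signal is per-feature fluorescence intensity (arbitrary units) read on an Axon 4000B scanner.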
On to “CGAGGTCGTTTGGTTTTCTTTTCCTTTTTGGTTGTGTGTTCGGAGTCACCTAGTGCAG”, for which the binding signal is 9070 fluorescence intensity (a.u.).

As to “CATATCTAACTTTTGACCATCCGTTTTATTTAAAAAAATACGGAGTCACCTAGTGCAG”, the binding signal was 8310 fluorescence intensity (a.u.).

Take “TAATGTATGACGTCGTTGACTTTTTGTTAAACGTTTGATCCGGAGTCACCTAGTGCAG”: the binding signal is 15600 fluorescence intensity (a.u.).

On to “TTGATCCTTTTTCGCCGCTCACGCCGAGCTGCCCCGACAACGGAGTCACCTAGTGCAG”, for which the binding signal was 8340 fluorescence intensity (a.u.).

As for “ACGGCATCAAATCTCTGTTTGTACATGTGCCCCTGTTCTTCGGAGTCACCTAGTGCAG”, the binding signal was 9440 fluorescence intensity (a.u.).

Consider “GGGATGTGGCGGGCGGTGGGTCCAGGGAGGAGGAGGAGAACGGAGTCACCTAGTGCAG”, for which the binding signal was 15000 fluorescence intensity (a.u.).

With “GTGATCCGGTGCCCTCTGACCCGCAACTTCCTTTTGGCACCGGAGTCACCTAGTGCAG”, the binding signal was 8460 fluorescence intensity (a.u.).

Turning to “GTGCGTGTAAACTTTTTTGGGGTTGTTTTGGGCGGTTACTCGGAGTCACCTAGTGCAG”, the binding signal is 18200 fluorescence intensity (a.u.).

On to “ACCGTGTCGAGCTATGTCTCCTCATCCTCGCTATGTTTCACGGAGTCACCTAGTGCAG”, for which the binding signal was 14800 fluorescence intensity (a.u.).

For “CCCGGCGGCCCGATCACCACCTGCCCGAACACCATCCTCCCGGAGTCACCTAGTGCAG”, the binding signal is 8530 fluorescence intensity (a.u.).

With “CTTACTCTCTCCGTCTCTAAATATTTGACGCCGTTGACTTCGGAGTCACCTAGTGCAG”, the binding signal is 12900 fluorescence intensity (a.u.).

As for “CGTTGGATAATCTCTAGTACATGTATATACATTTGGCTCTCGGAGTCACCTAGTGCAG”, the binding signal was 8220 fluorescence intensity (a.u.).

“TTGGATTGGGCTGCGGACCTGCGGTGGAGGGATTCAGGGTCGGAGTCACCTAGTGCAG”: the binding signal is 8240 fluorescence intensity (a.u.).

Turning to “CCGCGGCCCAATAGCTCTTAGCCCATTGCCATCCGCCATCCGGAGTCACCTAGTGCAG”, the binding signal is 9820 fluorescence intensity (a.u.).

For the sequence “GAAGTTAGGGTTTGAGGGTTTGGTTCCGGAGGGTAGGGTCCGGAGTCACCTAGTGCAG”, the binding signal is 9850 fluorescence intensity (a.u.).

Take “GTTGCTTACTACCTGGTATTAGTCATTGTGGGAGTAGTTCCGGAGTCACCTAGTGCAG”: the binding signal was 8160 fluorescence intensity (a.u.).

As to “TTGTGTAGGTTTTGTTTCTTTCTTCTTTTTTCGAAAAGAGCGGAGTCACCTAGTGCAG”, the binding signal is 8940 fluorescence intensity (a.u.).

As for “CATCGACTACCTGCCATTCTTCTACTCCAGGGTCTTCTCGCGGAGTCACCTAGTGCAG”, the binding signal was 9510 fluorescence intensity (a.u.).

For “AATATAGTTGCTGATGCGCTGTCCAGGATGCCTGTTATACCGGAGTCACCTAGTGCAG”, the binding signal was 9400 fluorescence intensity (a.u.).

With “TAACCAGAGTAAATTTTTGGCCAACTTAAGTGCTTTCATACGGAGTCACCTAGTGCAG”, the binding signal is 9070 fluorescence intensity (a.u.).

“TTGACATCCTACGTTTGTGTTCCTCGTCACTCCACTATCGCGGAGTCACCTAGTGCAG”: the binding signal is 8040 fluorescence intensity (a.u.).

In the case of “GTCCTATCGCGTAGCCCACACTCCACCCTATCGCGCCTTCCGGAGTCACCTAGTGCAG”, the binding signal was 11500 fluorescence intensity (a.u.).

Turning to “GAATCTGCTTCTCATTCTTTTTTTCTTGCTGATCATCATGCGGAGTCACCTAGTGCAG”, the binding signal was 10200 fluorescence intensity (a.u.).

As for “TTAGGATACATGGGAATTTTAGTGGGGATAGGATGGGGAACGGAGTCACCTAGTGCAG”, the binding signal was 8520 fluorescence intensity (a.u.).

On to “CTACCTCCATATTTTAATGTATGACGCCGTTGACTTTTTGCGGAGTCACCTAGTGCAG”, for which the binding signal was 37500 fluorescence intensity (a.u.).

“AAGATTTGCTGGGAGGGTGGGGTGGGGATTAGTCCCTAAACGGAGTCACCTAGTGCAG”: the binding signal was 24500 fluorescence intensity (a.u.).

Consider “TCCGTATTTTAATTAACGACGTCGTTGACTTTTTAACCACCGGAGTCACCTAGTGCAG”, for which the binding signal is 24200 fluorescence intensity (a.u.).

Turning to “TTTGGTGGTGTGCAAGTGGAGTGGTTTATAAAATTATGTCCGGAGTCACCTAGTGCAG”, the binding signal is 8980 fluorescence intensity (a.u.).

Regarding “CCGCCTCCTTTGACCCTACCAAAATTTACCGTTGACCATGCGGAGTCACCTAGTGCAG”, the binding signal was 20000 fluorescence intensity (a.u.).

As for “AAGCGCCTGGTAGCGGAGAGTGGGAAAGAGCTGGCTGGCGCGGAGTCACCTAGTGCAG”, the binding signal is 60400 fluorescence intensity (a.u.).

Take “GATTTGGGGATTTGGGGTTTGATTTAGGATGTGCATGCCACGGAGTCACCTAGTGCAG”: the binding signal is 21400 fluorescence intensity (a.u.).

For “ACCTCGGAAAGTACGGGGTTCTCGTCGGCTGGGTGGGTGTCGGAGTCACCTAGTGCAG”, the binding signal was 11500 fluorescence intensity (a.u.).

In the case of “TCCTCTTCGCCGGCTGCCGCTCCTCTCCCCGCTCGTCTTTCGGAGTCACCTAGTGCAG”, the binding signal was 9440 fluorescence intensity (a.u.).

As for “TGTTATGCAAATGTGCAAATGCAAAAGTTGGCCGCAAGAACGGAGTCACCTAGTGCAG”, the binding signal was 17600 fluorescence intensity (a.u.).

Consider “CATCTTCGTCCTTTAAATTTGTTTTATTTTAAATCCTCTACGGAGTCACCTAGTGCAG”, for which the binding signal is 8400 fluorescence intensity (a.u.).

With “TCTATCTGCCTGACTATCTCTATCTCGATCTCGTCCAGGACGGAGTCACCTAGTGCAG”, the binding signal is 9860 fluorescence intensity (a.u.).

Turning to “TATTTTAGTGCAAGGGGCGGGCGGGCGCGGTAGAAGTCAACGGAGTCACCTAGTGCAG”, the binding signal is 18200 fluorescence intensity (a.u.).

As to “CCGTATTTGAATATATGACGCCGTTGACTTTTTAACTAATCGGAGTCACCTAGTGCAG”, the binding signal is 17900 fluorescence intensity (a.u.).

As to “ACCCACCACAACCAGTGATCAGACACCACCTACCGCGCGCCGGAGTCACCTAGTGCAG”, the binding signal was 8330 fluorescence intensity (a.u.).

With “CCTCATTTGCTTCTTCTTCTTCTTCCTCCTCTTTGTTTCACGGAGTCACCTAGTGCAG”, the binding signal is 9120 fluorescence intensity (a.u.).

In the case of “TCCTGTGTTTTTTCTGTGTTTTGCAATCCTCTGTTTTACACGGAGTCACCTAGTGCAG”, the binding signal was 10900 fluorescence intensity (a.u.).

Regarding “CTGAACTCTCTCTCGCTCTCCGGCTCTCTGTATTCCTTCACGGAGTCACCTAGTGCAG”, the binding signal was 19800 fluorescence intensity (a.u.).

Consider “CTGCCTGTCCCTTTCCTGCATCCATCCATCCATCTTGATCCGGAGTCACCTAGTGCAG”, for which the binding signal was 10600 fluorescence intensity (a.u.).

Regarding “CTTCTCAAGTTCCAACCTTTGCGCTTTCTTATTATCAAAGCGGAGTCACCTAGTGCAG”, the binding signal is 8550 fluorescence intensity (a.u.).

Consider “TTAAATAAGACAAATGGTCAAACATGTGCTAAAAAGTCAACGGAGTCACCTAGTGCAG”, for which the binding signal was 10600 fluorescence intensity (a.u.).

Consider “ATATGCTGTCTTTTACTTGACTTGTAGTGCAACCTTCCACCGGAGTCACCTAGTGCAG”, for which the binding signal is 12100 fluorescence intensity (a.u.).

Turning to “ATGTTTTTATGCTGCATTCCCCATGTGTGTTTCCTTCTAACGGAGTCACCTAGTGCAG”, the binding signal is 19600 fluorescence intensity (a.u.).

In the case of “CCATTAAAGCCAAGCCACTGTCCTTGTCCATCTTTGTCCACGGAGTCACCTAGTGCAG”, the binding signal is 8190 fluorescence intensity (a.u.).

In the case of “CATGATCGCTGTGCACCTTCTGAATCATCTCTTCAATGGCCGGAGTCACCTAGTGCAG”, the binding signal is 9780 fluorescence intensity (a.u.).

“CGTTTTTGCTCGGGTGGGCTGGGTTAGGGACTCATCTGCACGGAGTCACCTAGTGCAG”: the binding signal is 23800 fluorescence intensity (a.u.).

In the case of “TTGGGGTTGGACCGGTTTTCATCTGTTCTTGTCCTGAGAGCGGAGTCACCTAGTGCAG”, the binding signal is 10800 fluorescence intensity (a.u.).

With “GATCTCCATCTCCATCTCTCTCTCTCTCTCGAGCAGAGCACGGAGTCACCTAGTGCAG”, the binding signal was 8360 fluorescence intensity (a.u.).

As for “ATTAACAGCCTAGCTAGCTAGTGATCAGTGTTGACCGTTGCGGAGTCACCTAGTGCAG”, the binding signal is 8200 fluorescence intensity (a.u.).

As for “CCTCCTCTCCCTTTTCTGCTGTTTCTCTCTCTCACACACTCGGAGTCACCTAGTGCAG”, the binding signal is 8470 fluorescence intensity (a.u.).

As to “ATGTAGATGTGGTCATGTGGGTGCTATCTGTGTGGGTGATCGGAGTCACCTAGTGCAG”, the binding signal is 9360 fluorescence intensity (a.u.).

Turning to “ATCTCTGATCCGTCCAGTTGACCCAAAGCTAGAGTCTTTCCGGAGTCACCTAGTGCAG”, the binding signal was 10700 fluorescence intensity (a.u.).

For “CGTTGTCGCCACCACCACCGCCGCCGTCGCCACAACTCCGCGGAGTCACCTAGTGCAG”, the binding signal was 20500 fluorescence intensity (a.u.).

As to “CTCGTCTGTTTTGTTTTCCCCTCCGACTCCGACTCCGATCCGGAGTCACCTAGTGCAG”, the binding signal is 8180 fluorescence intensity (a.u.).

Take “TGCCTGGCACCGTCCCCATCGCCGGCCGCCTCCGCCTCCGCGGAGTCACCTAGTGCAG”: the binding signal was 11300 fluorescence intensity (a.u.).

“AGAGTTTGGCATACTCCTACGTATCATTGTCGACCTTTAGCGGAGTCACCTAGTGCAG”: the binding signal was 8340 fluorescence intensity (a.u.).

In the case of “TCTTCCCGCCTTTTTTTTCTTTGTTATTTTTCTTTTTTTTCGGAGTCACCTAGTGCAG”, the binding signal is 18000 fluorescence intensity (a.u.).

The record behind these values is paper PMC7819943, “Rice protein-binding microarrays: a tool to detect cis-acting elements near promoter regions in rice”.
